These results are taken from PMC4336329 (PLoS ONE, 2015).

The campaign covered roughly 310,000 compounds. About 14,000 (4.5%) showed an effect of 50% or more. Effects have a minus sign here. Only a selection was taken, and strong results are over-represented in it overall.
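Note: peak tail current of the secondary pulse compared with the same well before compound.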

Sequence of human ether-à-go-go-related gene (hERG) potassium channel (Q12809 whole entry, looked up): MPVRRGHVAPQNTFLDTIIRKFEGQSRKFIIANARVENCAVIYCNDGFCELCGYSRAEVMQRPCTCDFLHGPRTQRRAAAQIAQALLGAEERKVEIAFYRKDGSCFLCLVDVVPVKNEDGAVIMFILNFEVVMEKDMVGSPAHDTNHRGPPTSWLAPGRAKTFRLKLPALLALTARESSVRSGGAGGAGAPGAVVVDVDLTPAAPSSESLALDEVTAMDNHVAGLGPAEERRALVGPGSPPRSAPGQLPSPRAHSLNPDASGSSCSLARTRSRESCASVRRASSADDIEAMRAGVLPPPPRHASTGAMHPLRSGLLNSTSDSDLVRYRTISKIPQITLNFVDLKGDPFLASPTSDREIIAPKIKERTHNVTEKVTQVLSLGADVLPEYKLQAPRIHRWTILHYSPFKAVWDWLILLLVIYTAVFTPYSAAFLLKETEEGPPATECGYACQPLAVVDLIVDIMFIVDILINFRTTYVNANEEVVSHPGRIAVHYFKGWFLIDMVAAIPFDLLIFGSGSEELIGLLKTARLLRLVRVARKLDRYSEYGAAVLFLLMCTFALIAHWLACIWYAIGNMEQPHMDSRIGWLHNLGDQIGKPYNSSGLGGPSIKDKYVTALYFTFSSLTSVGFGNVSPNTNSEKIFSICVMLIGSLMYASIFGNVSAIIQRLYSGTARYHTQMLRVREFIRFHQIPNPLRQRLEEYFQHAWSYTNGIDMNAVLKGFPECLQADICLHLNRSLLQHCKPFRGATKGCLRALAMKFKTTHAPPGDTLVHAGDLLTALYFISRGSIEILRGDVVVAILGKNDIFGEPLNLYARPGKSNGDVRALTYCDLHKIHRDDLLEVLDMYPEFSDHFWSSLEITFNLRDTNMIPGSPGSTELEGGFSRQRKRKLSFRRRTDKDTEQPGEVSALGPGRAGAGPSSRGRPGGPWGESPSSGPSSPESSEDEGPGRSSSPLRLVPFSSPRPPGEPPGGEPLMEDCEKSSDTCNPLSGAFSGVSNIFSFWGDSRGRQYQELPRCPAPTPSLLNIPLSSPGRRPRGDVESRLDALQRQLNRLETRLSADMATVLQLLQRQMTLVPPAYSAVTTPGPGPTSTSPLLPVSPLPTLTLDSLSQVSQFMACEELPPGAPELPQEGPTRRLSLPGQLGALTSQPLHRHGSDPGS

The test has as its target human ether-à-go-go-related gene (hERG) potassium channel (human, UniProt Q12809). In words: primary screen, population patch clamp on CHO cells stably expressing hERG; higher = less effect of the substance.
Consider `Cc1ccc(C2=NN(CC(=O)NCCC(C)C)C(=O)CC2)cc1`, for which the “hERG current change (%, negative = inhibition) at 10uM” value was 4.58%. For `CCCCn1nnc(NC(=O)c2ccc(-c3ccccc3[N+](=O)[O-])o2)n1`, the “hERG current change (%, negative = inhibition) at 10uM” value was -14.2%.

With `c1ccc(-c2noc(C3CCC3)n2)nc1`, the “hERG current change (%, negative = inhibition) at 10uM” value is listed as 4.59%.

Consider `COc1ccc(C(C(=O)NC2CCCCC2)N(C(=O)c2snc(C(N)=O)c2N)c2ccc(OC)cc2OC)cc1` (stereo not shown), for which the “hERG current change (%, negative = inhibition) at 10uM” value is given as 9.37%. The value for `Cc1ccc(/C=N/Nc2ncnc3nc[nH]c23)cc1` was -18.6%; that for `COC(=O)c1nn(-c2ccc(F)cc2)ccc1=O` was 8.12%. As to `O=C(NNC(=O)C1CC=CCC1C(=O)O)c1ccc(Cl)cc1` (stereo not shown), the “hERG current change (%, negative = inhibition) at 10uM” value is 20.6%.

With `CCOC(=O)C1(Cc2ccc(OC)cc2)CCN(C(=O)c2csc(C)n2)CC1`, the “hERG current change (%, negative = inhibition) at 10uM” value is recorded as 2.99%. Consider `CCN(CC)CCn1c(NCc2ccco2)nc2ccccc21.Cl`, for which the “hERG current change (%, negative = inhibition) at 10uM” value is -73%. The value for `COC(=O)CNC(=O)CSc1nnc(-c2ccc(OC)cc2)n1CC(C)C` was 4.97%; that for `COc1ccc(CC(=O)NC(C)C2COc3ccccc3O2)cc1OC` (stereo not shown) was -0.81%. For the molecule `CCN1CCN(CCCNC(=O)c2cc3cc4ccc(OC)cc4nc3o2)CC1`, the “hERG current change (%, negative = inhibition) at 10uM” value was -17.1%. As for `Cc1cc(C)c2sc(N(CCCN(C)C)C(=O)COc3ccc(Cl)cc3)nc2c1.Cl`, the “hERG current change (%, negative = inhibition) at 10uM” value amounted to -1.13%. Regarding `O=C(NCc1ccncc1)c1cc(S(=O)(=O)N2CCOCC2)c(Cl)cc1Cl`, the “hERG current change (%, negative = inhibition) at 10uM” value was -13.3%. Regarding `CC(=O)c1ccc(NC(=O)N2CCN(c3ccc(C)cc3)C(C)C2)cc1` (stereo not shown), the “hERG current change (%, negative = inhibition) at 10uM” value was -19.6%. On to `COc1ccccc1CC(=O)N1CCCc2ccccc21`, for which the “hERG current change (%, negative = inhibition) at 10uM” value was 0.493%. The value for `Cc1ccc2[nH]c(SCC(=O)N3CCOCC3)nc2c1C` was 8.6%. The value for `Cc1ccc(S(=O)(=O)NCc2ccc(C(=O)NCCCN3CCN(C)CC3)cc2)cc1` was 19.3%.

With `O=C(Nc1ccc(Cl)cc1)C(Cl)C(=O)c1ccccc1` (stereo not shown), the “hERG current change (%, negative = inhibition) at 10uM” value is given as -3.81%. On to `Cc1ccc(N2CC(C(=O)OCC(=O)c3c(N)n(CC(C)C)c(=O)n(C)c3=O)CC2=O)cc1` (stereo not shown), for which the “hERG current change (%, negative = inhibition) at 10uM” value was determined as -3.07%. The same measure for `Cc1ccc(C)c(NC(=O)COC(=O)Cc2ccsc2)c1`: 33.1%; for `O=C1CC(C(=O)N2CCN(c3ccc(F)cc3)CC2)CN1CCc1ccccc1` (stereo not shown): -50.5%; for `O=C(CCNC(=O)c1ccc(Cl)cc1)Nc1cccc(S(=O)(=O)N2CCCCCC2)c1`: -57.3%.

For `COc1ccc(CN2CCC(n3nccc3NC(=O)c3ccc4c(c3)OCO4)CC2)cc1C`, the “hERG current change (%, negative = inhibition) at 10uM” value was -80.6%.

Take `CCN(CC)CCOC(=O)c1ccc(NC(=O)CCNC(=O)Cn2ccc3ccccc3c2=O)cc1`: the “hERG current change (%, negative = inhibition) at 10uM” value amounted to 11.8%. In the case of `O=C(O)C(=O)O.c1ccc(CNCCc2ccc3c(c2)OCO3)nc1`, the “hERG current change (%, negative = inhibition) at 10uM” value is given as 2.74%. For `COc1cccc(Cn2c(=O)c3[nH]cnc3n(-c3ccccc3C)c2=O)c1`, the “hERG current change (%, negative = inhibition) at 10uM” value was -1.8%. The same measure for `O=C(Nc1ccnn1C1CCN(CC2CC=CCC2)CC1)c1ccccc1Cl` (stereo not shown): -70.7%; for `Cc1noc(C(=O)Nc2c(C)nn(Cc3ccccc3)c2C)c1Cl`: 4.71%; for `Cc1csc(=O)n1CCC(=O)OCC(=O)c1c(N)n(CC(C)C)c(=O)n(C)c1=O`: -26.2%. `O=C(NCc1ccccc1)c1ccc(CN2CCC(Cc3ccccc3)CC2)cc1`: the “hERG current change (%, negative = inhibition) at 10uM” value was -70.3%. Turning to `Cc1occc1-c1nnc(SCCNCCO)o1.O=C(O)C(=O)O`, the “hERG current change (%, negative = inhibition) at 10uM” value is 63.6%. The value for `COc1cc(CNn2cn[nH]c2=S)cc(Br)c1OCc1ccccc1F` was 6.75%; that for `COc1cccc(CN(C)C(=O)CNC(=O)c2ccc3c(c2)OCO3)c1OC` was 15.3%; that for `CCCCN(C)C(=O)c1cc2c(s1)-c1ccccc1S(=O)(=O)C2` was -56.5%. The same measure for `Cc1ccc(CNC(=O)C2CC3Cn4c(nc5ccccc54)C3N2C)o1` (stereo not shown): -0.36%. Regarding `CC(C)Cc1ccc(C(C)C(N)=Nc2ccc(O)cc2)cc1.Cl` (stereo not shown), the “hERG current change (%, negative = inhibition) at 10uM” value was -80.2%. With `COc1ccc2c(=O)c3c(=O)n(Cc4ccco4)c(-c4ccco4)nc3oc2c1`, the “hERG current change (%, negative = inhibition) at 10uM” value is -62.4%. `Cc1ccc(CNC(=O)c2ccc3c(=O)n(CCCN4CCCC4=O)c(=S)[nH]c3c2)cc1`: the “hERG current change (%, negative = inhibition) at 10uM” value is 6.41%. For the molecule `Cc1nn(Cc2ccccc2)c(C)c1/C=N/NC(=O)c1ccncc1`, the “hERG current change (%, negative = inhibition) at 10uM” value is -46.4%.

As to `O=C(O)Cc1ccc(NC(=O)C2CC=CCC2C(=O)O)cc1` (stereo not shown), the “hERG current change (%, negative = inhibition) at 10uM” value is listed as 23.7%. `COc1cc(C(=O)OCCC(C)C)cc(OC)c1O`: the “hERG current change (%, negative = inhibition) at 10uM” value is listed as -1.55%. The same measure for `Cc1ccccc1C(=O)c1cccn1CC(=O)NCc1ccccc1`: 21.7%; for `Cc1ccc(-c2nnc(SCC(=O)NNC(=O)COc3cccc4ccccc34)n2C)cc1`: 5.74%; for `N#Cc1ccc(N2CCOCC2)nc1`: -0.729%.

Consider `Cc1ccc(NC(=O)Cn2ncc3c([nH]c4ccccc43)c2=O)cc1Cl`, for which the “hERG current change (%, negative = inhibition) at 10uM” value was determined as 21.4%. Consider `CSc1ccccc1C(=O)Nc1cc2c(cc1C(=O)O)OCCCO2`, for which the “hERG current change (%, negative = inhibition) at 10uM” value is 18.2%. On to `O=C(COC(=O)CCC(=O)c1cccs1)Nc1cc(S(=O)(=O)N2CCOCC2)ccc1Cl`, for which the “hERG current change (%, negative = inhibition) at 10uM” value is reported as -53.5%. For the molecule `CN(CC(=O)Nc1ccccc1Br)C(=O)CCc1nc2ccccc2c(=O)[nH]1`, the “hERG current change (%, negative = inhibition) at 10uM” value is -15.8%. As to `Br.N=C1c2ccccc2CN1NC(=O)COc1ccc(Cl)cc1`, the “hERG current change (%, negative = inhibition) at 10uM” value was -50.4%. The same measure for `CCN(Cc1ccncc1)C(=O)c1cc(COc2ccc(F)cc2Cl)on1`: -44%; for `CC(=O)Nc1ccccc1OC(=O)N(C)C`: 2.41%; for `COc1ccc2cc(C(=O)C3CCCN(C4CCOCC4)C3)ccc2c1` (stereo not shown): -63.5%. As for `COc1ccc(/C=C/C(=O)OC(C)CN2CCCCC2)cc1.Cl` (stereo not shown), the “hERG current change (%, negative = inhibition) at 10uM” value was -26.2%. For `CC(C#N)(NC(=O)CN1CCN(S(=O)(=O)c2ccccc2C#N)CC1)C1CC1` (stereo not shown), the “hERG current change (%, negative = inhibition) at 10uM” value worked out at 2.51%.
